In PubChem BioAssay (NCI):
About 83,000 compounds went through this panel and 20% of them were active in at least one assay; those are over-represented in the sample as a whole.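 Activity criterion: percent growth below 10, measured after cells in 96-well plates were exposed to a single compound concentration for 48 hours.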 Values without a mark were called inactive. Active and inactive are the calls of the source.

Tests used:
Assay in all cases: NCI-60 one-dose screen, 48 h (100 = growth as untreated, 0 = no growth, -100 = all killed)
Settings in all cases: 10 µM unless noted
HCT-15 colon = test system: HCT-15 colon
HT29 colon = test system: HT29 colon
SNB-75 CNS = test system: SNB-75 CNS
SNB-19 CNS = test system: SNB-19 CNS
U251 CNS = test system: U251 CNS
SK-MEL-5 melanoma = test system: SK-MEL-5 melanoma
UACC-62 melanoma = test system: UACC-62 melanoma
LOX IMVI melanoma = test system: LOX IMVI melanoma
SK-MEL-28 melanoma = test system: SK-MEL-28 melanoma

| SMILES | growth (HCT-15 colon) | growth (HT29 colon) | growth (SNB-75 CNS) | growth (SNB-19 CNS) | growth (U251 CNS) | growth (SK-MEL-5 melanoma) | growth (UACC-62 melanoma) | growth (LOX IMVI melanoma) | growth (SK-MEL-28 melanoma) |
| --- | --- | --- | --- | --- | --- | --- | --- | --- | --- |
| O=C(Nc1ccccc1Cl)c1ccc(NC2=C(Cl)C(=O)N(C3CCCCC3)C2=O)cc1 | 46.5% [30 µM] | 37.4% [30 µM] | 38.8% [30 µM] | 62.1% [30 µM] | 34.1% [30 µM] | 54.4% [30 µM] | 66.2% [30 µM] | 23.7% [30 µM] | 56.1% [30 µM] |
| C(=C\c1nccc2c1[nH]c1ccccc12)/c1ccccc1 | 18.7% | 1.31% (active) | -20.1% (active) | 35% | 15.1% | 2.59% (active) | 39.3% | 25.5% | 49.6% |
| CN1CCN=C1c1ccc(NC(=O)c2ccc(C(=O)Nc3ccc(C4=NCCN4C)cc3)cc2)cc1 | 108% | 98.8% | 91.2% | 92% | 93.6% | 84.7% | 91.8% | 94.2% | 110% |
| O=C(CCN1C(=O)/C(=C/c2ccc(Cl)cc2)SC1=S)NCCCN1CCOCC1 | 98% | 105% | 92.4% | 101% | 102% | 97.5% | 92.4% | 99.7% | 100% |
| CN(C)CCN1C(=O)c2cccc3c(N)ccc(c23)C1=O | 23.2% | 13.5% | 56.9% | 27.3% | 22.5% | -21.8% (active) | 33.1% | 5.28% (active) | 71.2% |
| Cc1ccc(/C=C2\SC(=S)N(CC(=O)NCCCN3CCOCC3)C2=O)cc1 | 96.3% | 109% | 87.2% | 94.5% | 100% | 97.1% | 99.7% | 91.7% | 100% |
| O=C(/C=C/c1ccc(C(F)(F)F)cc1)Nc1ccc(C=C2c3ccccc3C(=O)c3ccccc32)cc1 | 47.4% | 46.5% | 46.6% | 66.5% | 33.8% | 44.7% | 52.2% | 76.7% | 60.2% |
| O=C(Cc1ccccc1Nc1c(Cl)cccc1Cl)NN1C(=O)/C(=C/c2ccc(Br)cc2)SC1=S | 104% | 109% | 86.4% | 105% | 102% | 98.6% | 101% | 97.5% | 105% |
| Fc1ccc(CNc2cccc3[nH]c(C(F)(F)F)nc23)cc1 | 98.3% | 104% | 73.9% | 79.2% | 80.7% | 96.1% | 79.6% | 99.4% | 89% |
| C(=N/Nc1ncc(-c2cc3cc(-c4ccccc4)ccc3o2)s1)/c1cccs1 | 99.2% | 99.6% | 100% | 99.3% | 99.5% | 96.8% | 90.7% | 98.7% | 96.1% |
| COc1ccc(-n2nc(C)c3c(Nc4ccc(NC(=O)Nc5c(Cl)cccc5Cl)cc4)ncnc32)cc1 | 72.2% | 31.4% | 55.9% | 79.4% | 63.3% | 5.92% (active) | 46.7% | 39.1% | 81.9% |
| Cc1cc(C)nc(SC2=C(Nc3ccc(C)c(Cl)c3)C(=O)N(Cc3ccccc3)C2=O)n1 | 63% [30 µM] | 46% [30 µM] | 58.9% [30 µM] | 78.2% [30 µM] | 68.8% [30 µM] | 62.2% [30 µM] | 49.7% [30 µM] | 75.9% [30 µM] | 94.2% [30 µM] |
| C#Cc1cccc(NC(=O)c2ccccc2NC(=O)C=C)c1 | 104% [8.25 µM] | 109% [8.25 µM] | 75% [8.25 µM] | 94.1% [8.25 µM] | 100% [8.25 µM] | 99.5% [8.25 µM] | 104% [8.25 µM] | 97.4% [8.25 µM] | 109% [8.25 µM] |
| CCNc1ncnc2c1cnn2C1CCCO1 (configuration not stated) | 106% | 119% | 89.4% | 105% | 107% | 105% | 107% | 111% | 107% |
| NC(=O)c1cc(Br)ccc1NC(=O)/C=C/c1ccccc1 | 30.9% | 13.9% | -7.05% (active) | 47.2% | 28.7% | 12.2% | 43% | 52.1% | 42.2% |
| O=c1c(F)cn(Cc2ccccc2CCl)c(=O)n1Cc1ccccc1CCl | -57.6% (active) | -83.7% (active) | -5.72% (active) | -23% (active) | -71.6% (active) | -100% (active) | -82.6% (active) | -81.7% (active) | -65% (active) |
| CC(=O)O[C@H]1[C@@H]2OC(=O)C(CSc3ccccc3)[C@@H]2C[C@H]2O[C@]2(C)CC/C=C(\C)CCC[C@@H]1C (some centres not stated) | 12.8% | 19.5% | 37.1% | 68% | 51.6% | 47% | 38.3% | 28.4% | 37.7% |
| CCCCC(=O)OCC1OC(n2cnc3c(=S)nc[nH]c32)C(OC(=O)CCCC)C1OC(=O)CCCC (configuration not stated) | 33.1% | 27% | 51% | 64.2% | 70.1% | 23.3% | 7.37% (active) | 12.1% | 85.7% |
| COc1ccc(S(=O)(=O)N2CC3(COC3)C2)cc1NC(=O)c1[nH]c(C)c2c1CCCCC2=O | 70.1% | 19.2% | 19.4% | 54.9% | 62.8% | 46.5% | 23.4% | 17.3% | 73.7% |
| CN1CCN(c2ccc3nc(-c4ccc(OCCCCN5CCN(CCCCN6C(=O)c7cccc8cccc(c78)C6=O)CC5)cc4)[nH]c3c2)CC1 | 76.2% | 60.3% | 36.4% | 84.2% | 64.8% | 69.1% | 95.4% | 47.1% | 24.6% |
| Cc1ccc(C2=NN3C(C2)c2cc(Br)ccc2OC32CCN(Cc3ccccc3)CC2)o1 (configuration not stated) | 85.1% | 107% | 79% | 94.9% | 96.3% | 92.1% | 82.3% | 94.4% | 102% |
| Cn1cc(-c2nonc2-c2cn(C)c3ccc(F)cc23)c2ccccc21 | 18.8% | 6.32% (active) | -17.9% (active) | 31.6% | 23.5% | 24.1% | 30.4% | 34.8% | 63.3% |
| Cn1cc(C(=O)c2nc(-c3c[nH]c4ccccc34)no2)c2ccccc21 | 25.6% | 35.8% | 55.6% | 91.8% | 92.4% | 16.8% | 60.3% | 83.9% | 94% |
| COc1ccc(C(=O)c2sc3nc4c(c(-c5cccnc5)c3c2N)CCCC4)cc1OC | 72.8% | 74.3% | 56.4% | 71% | 70.2% | 59.6% | 87.6% | 70.2% | 77.9% |
| Cn1c(=O)[nH]c(=O)c2nc(CCC(=O)NCCC(=O)O)c(=O)[nH]c21 | 106% | 106% | 89% | 104% | 98.2% | 103% | 105% | 98.6% | 103% |
| COc1ccccc1NS(=O)(=O)c1ccc2oc(SC(C)C)nc2c1 | 125% | 96.3% | 102% | 93.7% | 138% | 49.9% | 59.9% | 146% | 115% |
| c1csc(C2=NN3C(C2)c2ccccc2OC3c2ccncc2)c1 (configuration not stated) | 95.5% | 107% | 82.2% | 90.5% | 91.5% | 92.7% | 94.1% | 89.3% | 107% |
| COc1cc2nnc3c4cccnc4[nH]c3c2cc1OC | 16% | -2.61% (active) | 51.2% | 75.7% | 1.26% (active) | 93.5% | 30.8% | 12.8% | 47.6% |
